# An excerpt weighted towards active compounds, which were near 2.8% of everything screened.
# KDM5B inh: blocks human KDM5B histone demethylase activity; Q9UGL1; KDM5B demethylase, FDH-coupled NADH fluorescence (FDH is formaldehyde dehydrogenase); Potency, µM (highest dose often 57.7 µM), most hits filed as inhibitors; 220,000 compounds, 2.6% hits; AID 1347165; note: potency is the fitted concentration of half-maximal effect; 0% is about no effect; nearly all actives have a fitted effect of over 70% in size
#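 qHTS format, multiple compound concentrations. Buffer 50 mM HEPES pH 7.5/0.01% Tween-20; 200 nM KDM5BΔAP final; 10 min compound preincubation; substrate-mix levels 12.5 µM peptide, 25 µM α-KG, 0.25 mM NAD⁺; 30 min RT; ΔRFU.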
# SNCA expr inh: inhibitors of alpha-synuclein (SNCA) gene expression; HEK-293 SNCA-luciferase knock-in, luminescence, 24 h; Potency, µM (top dose mostly 57.2 µM), inactives show top-dose activity change, negative = inhibition, usual class: inhibitors; 140,000 compounds, 0.17% hits;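 note: potency is the fitted concentration of half-maximal effect; plate controls were DMSO cells for no effect and cell-free wells for full effect; nearly all actives have a fitted effect of over 45% in size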
# IP6K1 inhibitor: blocks human inositol hexakisphosphate kinase 1; activity change, % (series mostly up to about 58 µM); 140,000 compounds, 0.81% hits; IP6K1 kinase, ADP-Glo luminescence, 2 h; stronger effect = lower value; Q92551; in the data active = activity change below about -25%; note: % is set by controls: 0 for no effect and ±100 for the full control effect
#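 ADP-Glo luminescence measures ADP made by human IP6K1 during a 2 h RT reaction with ATP/IP6 (mix at 1.3 mM/130 uM); top library doses 57.5 and 19.1 uM final.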
# SNCA viab count: counter-screen for SNCA expression inhibitors: cell viability; 150,000 compounds, 0.12% hits; Potency, µM (doses to about 57.1 µM), without a hit: at the top dose activity change, negative = cytotoxicity, most hits filed as cytotoxic; HEK-293-SNCA-luc viability, GF-AFC fluorescence, 24 h;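 note: potency is the fitted concentration of half-maximal effect; 0% = DMSO-treated cells and -100% = medium-only wells without cells; nearly all actives have a fitted effect of over 30% in size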
#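 HEK-293-SNCA-luc cells (1500/well) plated 24 h, then exposed 24 h to a dilution series; GF-AFC added 30 min at 37C, fluorescence 405/540 nm; normalised to medium-only and DMSO wells, Hill fit.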
# An asterisk follows results filed as active; i = inactive; ? = inconclusive; . = no result given; [ ] = remark or other dose. Unless noted, calls come from the whole dose curve; as a rule, active = well fitted curve in the direction sought with a large enough effect; inconclusive = small, poorly fitted or top-dose-only effect, or another doubt; inactive = no such curve, though single readings can be large; an effect the other way counts as inactive or inconclusive.
SMILES,KDM5B inh,SNCA expr inh,IP6K1 inhibitor,SNCA viab count
Cc1nc(-c2ccccc2Br)cc([C@H]2CN3CC[C@H]2C[C@@H]3CNC(=O)CSCC(=O)O)n1,25µM*,5%,17,0%
COc1cc2c(cc1OCc1ccccc1)NC(=O)C21CCN(c2ncccn2)CC1,?,-22%[87.6 µM],-21,-8%[87.6 µM]
Cc1nc(-c2ccco2)cc([C@H]2CN3CC[C@H]2C[C@@H]3CNC(=O)Cc2cccs2)n1,18µM*,20%[87.6 µM],7,0%[87.6 µM]
COc1ccccc1NC(=O)N1C[C@@H]2C[C@H](C1)c1c(C3CCCCC3)ccc(=O)n1C2,i,2%[87.6 µM],-4,-16%[87.6 µM]
Cc1nc(-c2ccc(N(C)C)cc2)cc([C@H]2CN3CC[C@H]2C[C@@H]3CNC(=O)c2ccco2)n1,25µM*,-24%,-4,-5%
O=C(NC1CCCCC1)OC[C@H]1C[C@@H]2CCN1C[C@@H]2c1cc(C2CCCC2)nc(-c2ccncc2)n1,?,-26%,10,-19%
Cc1ccc(C(=O)NC[C@H]2C[C@@H]3CCN2C[C@@H]3c2cc(-c3cccs3)nc(C)n2)cc1,35µM*,?,19,?
CC(C)CCN1CCCC2(CC(c3cccnc3)=NO2)C1 (stereo not drawn),?,2%[87.6 µM],3,-6%[87.6 µM]
COc1ccccc1-c1cc([C@H]2CN3CC[C@H]2C[C@@H]3CNC(=O)CCC(=O)O)nc(C)n1,32µM*,-8%,8,4%
Cc1noc(C)c1COc1ccc(CC(=O)N2CCN(CC(=O)N3CCCCC3)CC2)cc1,i,.,.,.
C=C1[C@@H](C)C2[C@H](Cc3ccccc3)NC(=O)[C@@]23C(/C=C/C[C@H](C)C[C@@](C)(O)/C=C/[C@@H]3OC(C)=O)[C@@H]1O (stereo partly drawn),.,.,-1,-23%
Cc1noc(C)c1-c1cnc2[nH]cc(CC(=O)N3CCN(C)CC3)c2c1,28µM*,53%[87.6 µM],4,6%[87.6 µM]
O=C(NC1CCCCC1)N1C[C@@H]2C[C@H](C1)c1c(-c3cncnc3)ccc(=O)n1C2,i,-12%[87.6 µM],0,0%[87.6 µM]
COc1ccc(CC(=O)N2CCN(CCCn3nc4n(c3=O)CCCC4)CC2)cc1,.,.,-7,.
COc1cc2c(cc1OC1CCCC1)NC(=O)C21CCN(C(=O)c2cccc(C#N)c2)CC1,i,-21%,-4,-4%
c1cnc(N2CC[C@@]3(CCCNC3)C2)nc1,.,-14%,.,-3%
C=CCn1c(C)c(C(=O)OCC)c2cc(O)ccc21,i,.,.,.
COc1ccccc1-c1cc([C@H]2CN3CC[C@H]2C[C@@H]3COC(=O)NC2CCCCC2)nc(C)n1,28µM*,?,9,-12%
COc1ccc(OC)c(-c2cnc3[nH]cc(CC(=O)N4CCN(C)CC4)c3c2)c1,i,-14%[87.6 µM],-7,0%[87.6 µM]
COc1ccccc1-c1cc([C@H]2CN3CC[C@H]2C[C@@H]3COC(=O)NC(C)C)nc(C)n1,40µM*,?,4,0%[87.6 µM]
COc1ccccc1NC(=O)Nc1ccc2n(c1=O)C[C@H]1C[C@@H]2CN(C2CCOCC2)C1,16µM*,-6%,4,-8%
COc1ccccc1-c1cc([C@H]2CN3CC[C@H]2C[C@@H]3COC(=O)Nc2ccccc2)nc(C)n1,?,5%,9,5%
Cc1nc(-c2ccc(N(C)C)cc2)cc([C@H]2CN3CC[C@H]2C[C@@H]3COC(=O)Nc2ccccc2)n1,?,?,-8,?
O=C(NC1CCCCC1)[C@H]1CN2CCC1C[C@@H]2Cn1cc(CO)nn1 (stereo partly drawn),i,-7%[87.6 µM],9,-10%[87.6 µM]
COc1ccccc1-c1cc([C@H]2CN3CC[C@H]2C[C@@H]3CNS(=O)(=O)c2ccc(NC(C)=O)cc2)nc(C)n1,32µM*,-2%,-3,-21%
SMILES,KDM5B inh,SNCA expr inh,IP6K1 inhibitor,SNCA viab count
Cc1nc(-c2ccc(N(C)C)cc2)cc([C@H]2CN3CC[C@H]2C[C@@H]3CNC(=O)NC(C)C)n1,11µM*,1%[87.6 µM],-12,-21%[87.6 µM]
Cc1ccccc1-c1cnc2[nH]cc(CC(=O)N3CCN(C)CC3)c2c1,32µM*,-20%[87.6 µM],-12,1%[87.6 µM]
Cc1nc(-c2ccc(C(F)(F)F)cc2)cc([C@H]2CN3CC[C@H]2C[C@@H]3CNC(=O)CCC(=O)O)n1,i,19%,5,1%
C/C=C(/C)C(=O)O[C@H]1[C@@H]2[C@H](C)C(=O)O[C@@H]2C[C@@H](C)[C@@H]2C=CC(=O)[C@]21C,.,.,8,?
Cn1nc(C2CCCCC2)cc1[C@H]1CN2CC[C@H]1C[C@@H]2CNC(=O)COc1ccccc1,i,-5%,-2,-4%
CN1CCN(C(=O)Cc2cccn2-c2ccc(F)cc2)CC1,i,31%,6,1%
CC(=O)Nc1ccc(S(=O)(=O)NC[C@H]2C[C@@H]3CCN2C[C@@H]3c2cc(-c3ccccc3Br)nc(C)n2)cc1,i,9%,8,-7%
CCCNC(=O)OC[C@H]1C[C@@H]2CCN1C[C@@H]2c1cc(-c2ccccc2OC)nc(C)n1,35µM*,-19%[87.6 µM],4,0%[87.6 µM]
COCC(=O)NC[C@H]1C[C@@H]2CCN1C[C@@H]2c1cc(-c2ccc3ccccc3c2)nn1C,i,3%[87.6 µM],3,-10%[87.6 µM]
C=C1[C@@H](C)[C@H]2[C@H](Cc3ccccc3)NC(=O)[C@]23OC(=O)/C=C/C(=O)CCC[C@@H](C)C/C=C/[C@H]3[C@@H]1O,.,.,-11,12µM*
CN1CCN(C(=O)Cc2c[nH]c3ncc(-c4cccc(F)c4)cc23)CC1,28µM*,5%[87.6 µM],-12,8%[87.6 µM]
Cc1nc(-c2ccco2)cc([C@H]2CN3CC[C@H]2C[C@@H]3CNC2CCOCC2)n1,22µM*,11%[87.6 µM],4,-11%[87.6 µM]
CN1CCN(C(=O)Cc2c[nH]c3ncc(-c4cccc(Cl)c4)cc23)CC1,35µM*,4%[87.6 µM],-21,-5%[87.6 µM]
CCOC(=O)[C@H]1CN(C(=O)c2cc3ccccc3oc2=O)[C@]2(C)C(=O)N(CCO)c3ccccc3[C@H]12,.,-7%[25.6 µM],1,-14%[23.9 µM]
c1cnc2c(c1)NC1(CCCNC1)C(=NC1CCCC1)N2 (stereo not drawn),25µM*,1%,0,7%
O=C1Nc2ccccc2CC12CCN(Cc1ccccn1)C2 (stereo not drawn),32µM*,7%[87.6 µM],8,-2%[87.6 µM]
Cc1nc(-c2ccco2)cc([C@H]2CN3CC[C@H]2C[C@@H]3CNC(=O)c2cccs2)n1,?,29%[87.6 µM],17,-5%[87.6 µM]
O=[N+]([O-])c1cccnc1N1CC2CCC(C1)N2CC(F)(F)F,i,12%,-5,-7%
COc1ccc(-c2cc([C@H]3CN4CC[C@H]3C[C@@H]4CNC(=O)C(C)(C)C)nc(C)n2)cc1OC,32µM*,6%,1,2%
O=C(CSC(c1ccccc1)c1ccccc1)Nc1ccc2c(c1)OCCCO2,i,.,.,.
CN(C)Cc1ccccc1-c1ccc2n(c1=O)C[C@H]1C[C@@H]2CN(C(=O)C2CCCCC2)C1,35µM*,-10%[87.6 µM],1,-1%[87.6 µM]
O=C(O)C1=NOC2CN(CC3CCNC3)CC12 (stereo not drawn),141µM*,12%[87.6 µM],0,4%[87.6 µM]

# Screens from PubChem BioAssay.
